Values without a mark were called inactive.
Columns and labels:
Assay in all cases: log2 ratio of Biotin-Ahx-Ub-VS probe labelling (fragment/DMSO); higher = less target engagement (more negative = stronger competition), active = hit call of the paper (q ≤ 0.05, log2 ratio ≤ -1)
Settings in all cases: compound concentration: 200 uM; treatment time: 3 h
[1] = target: T1, USP42 (UniProt Q9H9J4)
T1 sequence (whole entry): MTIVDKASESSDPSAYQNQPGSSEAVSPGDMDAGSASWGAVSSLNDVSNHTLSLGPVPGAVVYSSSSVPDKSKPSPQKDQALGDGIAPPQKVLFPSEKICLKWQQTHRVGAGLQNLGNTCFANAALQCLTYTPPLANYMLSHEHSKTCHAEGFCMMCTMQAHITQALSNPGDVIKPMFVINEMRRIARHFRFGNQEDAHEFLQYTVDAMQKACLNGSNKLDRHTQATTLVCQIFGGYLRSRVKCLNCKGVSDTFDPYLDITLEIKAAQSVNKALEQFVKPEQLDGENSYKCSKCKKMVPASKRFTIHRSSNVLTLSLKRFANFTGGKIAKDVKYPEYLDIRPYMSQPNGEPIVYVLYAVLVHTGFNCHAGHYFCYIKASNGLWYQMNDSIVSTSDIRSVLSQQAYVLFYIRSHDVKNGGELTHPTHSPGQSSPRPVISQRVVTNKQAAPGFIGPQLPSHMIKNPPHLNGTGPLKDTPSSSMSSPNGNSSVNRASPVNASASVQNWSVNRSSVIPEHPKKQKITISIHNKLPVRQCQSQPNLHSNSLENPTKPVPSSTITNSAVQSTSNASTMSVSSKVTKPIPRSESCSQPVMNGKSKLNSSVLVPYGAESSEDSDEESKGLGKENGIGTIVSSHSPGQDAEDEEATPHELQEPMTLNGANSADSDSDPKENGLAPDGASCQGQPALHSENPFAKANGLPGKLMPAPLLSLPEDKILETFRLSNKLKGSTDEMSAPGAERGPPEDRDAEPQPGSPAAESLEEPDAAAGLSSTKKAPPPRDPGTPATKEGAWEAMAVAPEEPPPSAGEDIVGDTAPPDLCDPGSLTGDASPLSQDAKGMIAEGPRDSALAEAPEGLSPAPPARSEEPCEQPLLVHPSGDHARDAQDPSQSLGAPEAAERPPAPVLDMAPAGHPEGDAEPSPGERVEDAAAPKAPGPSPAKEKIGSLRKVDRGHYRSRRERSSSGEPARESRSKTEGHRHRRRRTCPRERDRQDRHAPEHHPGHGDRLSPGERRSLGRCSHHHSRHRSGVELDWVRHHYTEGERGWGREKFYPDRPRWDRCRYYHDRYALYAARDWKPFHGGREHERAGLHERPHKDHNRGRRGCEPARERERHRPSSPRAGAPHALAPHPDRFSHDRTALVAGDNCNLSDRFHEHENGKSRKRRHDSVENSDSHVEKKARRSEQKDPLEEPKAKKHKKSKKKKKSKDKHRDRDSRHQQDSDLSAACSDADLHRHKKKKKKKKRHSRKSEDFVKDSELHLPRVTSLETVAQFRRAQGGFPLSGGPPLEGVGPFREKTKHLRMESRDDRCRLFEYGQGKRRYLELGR
How it was run: (§1)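 The table lists average log2 ratios of fragment over vehicle, from an unpaired t-test on global-median-normalised Spectronaut label-free quantities. Proteins with ≥2 unique peptides were used. Samples were HEK293T lysate (495 µg) treated in triplicate with fragment at 200 µM or vehicle for 3 h, then with Biotin-Ahx-Ub-VS (0.5 µM final) for 1 h, with labelled DUBs NeutrAvidin-enriched and run by diaPASEF LC-MS/MS.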

[2] = target: USP46 (UniProt P62068)
Sequence of USP46 (P62068 whole entry): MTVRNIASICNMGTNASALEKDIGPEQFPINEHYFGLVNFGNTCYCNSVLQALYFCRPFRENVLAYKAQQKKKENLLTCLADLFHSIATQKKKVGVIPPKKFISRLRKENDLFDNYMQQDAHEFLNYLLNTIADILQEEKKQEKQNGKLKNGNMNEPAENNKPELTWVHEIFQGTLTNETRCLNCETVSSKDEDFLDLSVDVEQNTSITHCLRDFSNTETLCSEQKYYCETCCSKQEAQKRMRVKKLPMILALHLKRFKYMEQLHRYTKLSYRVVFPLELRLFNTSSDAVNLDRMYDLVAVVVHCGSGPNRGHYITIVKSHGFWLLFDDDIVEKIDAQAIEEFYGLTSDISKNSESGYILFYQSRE
How it was run: as §1

[3] = target: T2, USP47 (UniProt Q96K76)
T2 sequence (whole entry): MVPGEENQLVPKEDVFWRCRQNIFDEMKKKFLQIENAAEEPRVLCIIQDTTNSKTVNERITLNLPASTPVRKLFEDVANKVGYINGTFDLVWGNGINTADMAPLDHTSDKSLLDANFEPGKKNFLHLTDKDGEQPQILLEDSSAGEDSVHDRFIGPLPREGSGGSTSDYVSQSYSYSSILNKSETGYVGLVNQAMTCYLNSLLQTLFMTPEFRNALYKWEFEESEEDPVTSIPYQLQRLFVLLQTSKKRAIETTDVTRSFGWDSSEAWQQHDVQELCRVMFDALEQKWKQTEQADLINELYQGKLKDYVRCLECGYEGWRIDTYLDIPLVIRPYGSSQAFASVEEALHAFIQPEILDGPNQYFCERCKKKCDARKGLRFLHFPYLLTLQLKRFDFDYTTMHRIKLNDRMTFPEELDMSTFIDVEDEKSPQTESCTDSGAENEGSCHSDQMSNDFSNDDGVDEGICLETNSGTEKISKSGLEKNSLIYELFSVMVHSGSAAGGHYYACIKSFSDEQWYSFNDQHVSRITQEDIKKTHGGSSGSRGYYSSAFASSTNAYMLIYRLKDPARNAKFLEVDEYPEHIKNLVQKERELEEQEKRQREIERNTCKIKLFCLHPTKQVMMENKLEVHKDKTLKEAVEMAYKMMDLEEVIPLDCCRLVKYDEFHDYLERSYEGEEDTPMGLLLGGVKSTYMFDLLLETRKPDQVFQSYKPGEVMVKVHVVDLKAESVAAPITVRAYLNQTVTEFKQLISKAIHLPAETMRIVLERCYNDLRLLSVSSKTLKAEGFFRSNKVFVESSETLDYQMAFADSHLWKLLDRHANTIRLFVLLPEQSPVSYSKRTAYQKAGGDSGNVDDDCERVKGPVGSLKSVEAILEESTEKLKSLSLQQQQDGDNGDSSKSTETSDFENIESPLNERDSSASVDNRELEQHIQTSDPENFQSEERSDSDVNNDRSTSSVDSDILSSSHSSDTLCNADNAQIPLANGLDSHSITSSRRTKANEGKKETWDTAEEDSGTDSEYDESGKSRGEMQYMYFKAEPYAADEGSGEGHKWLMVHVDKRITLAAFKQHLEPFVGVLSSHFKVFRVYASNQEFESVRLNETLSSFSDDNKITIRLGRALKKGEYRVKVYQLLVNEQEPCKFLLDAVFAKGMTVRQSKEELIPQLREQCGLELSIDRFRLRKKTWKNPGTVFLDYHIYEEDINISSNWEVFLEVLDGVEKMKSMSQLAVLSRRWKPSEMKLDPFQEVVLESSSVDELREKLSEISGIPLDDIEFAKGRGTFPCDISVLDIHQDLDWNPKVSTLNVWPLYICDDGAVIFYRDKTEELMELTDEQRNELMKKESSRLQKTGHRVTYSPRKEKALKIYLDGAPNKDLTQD
How it was run: as §1

[4] = target: T3, USP48 (UniProt Q86UV5)
T3 sequence (whole entry): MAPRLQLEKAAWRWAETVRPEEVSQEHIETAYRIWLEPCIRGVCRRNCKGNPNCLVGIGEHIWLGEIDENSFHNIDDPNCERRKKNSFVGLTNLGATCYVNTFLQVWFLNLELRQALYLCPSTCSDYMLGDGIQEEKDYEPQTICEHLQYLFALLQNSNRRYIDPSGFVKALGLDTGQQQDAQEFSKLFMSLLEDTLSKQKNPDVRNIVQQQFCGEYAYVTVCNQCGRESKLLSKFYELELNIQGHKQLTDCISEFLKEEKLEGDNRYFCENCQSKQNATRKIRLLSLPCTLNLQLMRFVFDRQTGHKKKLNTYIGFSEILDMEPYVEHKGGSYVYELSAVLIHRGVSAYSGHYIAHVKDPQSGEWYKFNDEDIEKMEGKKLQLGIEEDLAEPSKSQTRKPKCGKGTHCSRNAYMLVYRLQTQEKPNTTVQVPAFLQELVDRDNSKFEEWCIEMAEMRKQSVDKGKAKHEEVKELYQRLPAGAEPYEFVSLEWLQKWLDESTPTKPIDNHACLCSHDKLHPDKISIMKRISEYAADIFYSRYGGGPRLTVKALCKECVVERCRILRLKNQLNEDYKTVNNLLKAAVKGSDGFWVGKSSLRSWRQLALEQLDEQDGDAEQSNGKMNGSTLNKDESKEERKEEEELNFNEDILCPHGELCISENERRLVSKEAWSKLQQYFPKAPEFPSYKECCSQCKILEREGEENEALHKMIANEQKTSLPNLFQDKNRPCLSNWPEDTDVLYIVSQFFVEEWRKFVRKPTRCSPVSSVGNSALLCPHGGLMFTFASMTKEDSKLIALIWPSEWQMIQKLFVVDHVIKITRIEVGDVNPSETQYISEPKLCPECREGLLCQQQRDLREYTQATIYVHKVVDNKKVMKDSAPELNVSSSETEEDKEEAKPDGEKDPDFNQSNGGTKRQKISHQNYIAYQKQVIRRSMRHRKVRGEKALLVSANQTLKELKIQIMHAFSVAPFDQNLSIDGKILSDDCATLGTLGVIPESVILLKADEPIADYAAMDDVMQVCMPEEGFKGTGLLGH
How it was run: as §1

[5] = target: T4, USP5 (UniProt P45974)
T4 sequence (whole entry): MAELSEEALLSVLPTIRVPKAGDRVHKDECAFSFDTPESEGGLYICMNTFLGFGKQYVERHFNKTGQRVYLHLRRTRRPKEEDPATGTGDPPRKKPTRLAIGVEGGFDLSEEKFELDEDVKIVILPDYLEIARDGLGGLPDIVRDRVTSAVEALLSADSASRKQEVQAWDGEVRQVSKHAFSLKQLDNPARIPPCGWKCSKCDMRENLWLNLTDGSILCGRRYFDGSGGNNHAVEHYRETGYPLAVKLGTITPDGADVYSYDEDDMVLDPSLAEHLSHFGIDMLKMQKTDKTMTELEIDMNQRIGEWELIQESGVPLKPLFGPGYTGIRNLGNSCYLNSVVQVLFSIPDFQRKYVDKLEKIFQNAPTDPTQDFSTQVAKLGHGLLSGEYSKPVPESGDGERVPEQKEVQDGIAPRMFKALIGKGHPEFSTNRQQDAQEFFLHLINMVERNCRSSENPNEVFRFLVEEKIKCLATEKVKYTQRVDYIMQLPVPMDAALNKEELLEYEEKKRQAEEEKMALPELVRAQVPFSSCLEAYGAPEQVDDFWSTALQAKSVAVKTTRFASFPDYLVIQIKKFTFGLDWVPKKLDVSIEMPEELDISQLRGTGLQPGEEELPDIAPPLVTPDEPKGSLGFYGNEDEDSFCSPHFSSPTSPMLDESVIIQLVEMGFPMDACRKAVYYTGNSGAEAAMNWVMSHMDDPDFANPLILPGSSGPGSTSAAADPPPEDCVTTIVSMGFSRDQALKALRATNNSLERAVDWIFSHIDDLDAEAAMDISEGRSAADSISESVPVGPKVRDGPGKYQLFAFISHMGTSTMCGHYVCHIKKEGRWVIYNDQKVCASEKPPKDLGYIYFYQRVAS
How it was run: as §1

[6] = target: USP54 (UniProt Q70EL1)
Sequence of USP54 (Q70EL1 whole entry): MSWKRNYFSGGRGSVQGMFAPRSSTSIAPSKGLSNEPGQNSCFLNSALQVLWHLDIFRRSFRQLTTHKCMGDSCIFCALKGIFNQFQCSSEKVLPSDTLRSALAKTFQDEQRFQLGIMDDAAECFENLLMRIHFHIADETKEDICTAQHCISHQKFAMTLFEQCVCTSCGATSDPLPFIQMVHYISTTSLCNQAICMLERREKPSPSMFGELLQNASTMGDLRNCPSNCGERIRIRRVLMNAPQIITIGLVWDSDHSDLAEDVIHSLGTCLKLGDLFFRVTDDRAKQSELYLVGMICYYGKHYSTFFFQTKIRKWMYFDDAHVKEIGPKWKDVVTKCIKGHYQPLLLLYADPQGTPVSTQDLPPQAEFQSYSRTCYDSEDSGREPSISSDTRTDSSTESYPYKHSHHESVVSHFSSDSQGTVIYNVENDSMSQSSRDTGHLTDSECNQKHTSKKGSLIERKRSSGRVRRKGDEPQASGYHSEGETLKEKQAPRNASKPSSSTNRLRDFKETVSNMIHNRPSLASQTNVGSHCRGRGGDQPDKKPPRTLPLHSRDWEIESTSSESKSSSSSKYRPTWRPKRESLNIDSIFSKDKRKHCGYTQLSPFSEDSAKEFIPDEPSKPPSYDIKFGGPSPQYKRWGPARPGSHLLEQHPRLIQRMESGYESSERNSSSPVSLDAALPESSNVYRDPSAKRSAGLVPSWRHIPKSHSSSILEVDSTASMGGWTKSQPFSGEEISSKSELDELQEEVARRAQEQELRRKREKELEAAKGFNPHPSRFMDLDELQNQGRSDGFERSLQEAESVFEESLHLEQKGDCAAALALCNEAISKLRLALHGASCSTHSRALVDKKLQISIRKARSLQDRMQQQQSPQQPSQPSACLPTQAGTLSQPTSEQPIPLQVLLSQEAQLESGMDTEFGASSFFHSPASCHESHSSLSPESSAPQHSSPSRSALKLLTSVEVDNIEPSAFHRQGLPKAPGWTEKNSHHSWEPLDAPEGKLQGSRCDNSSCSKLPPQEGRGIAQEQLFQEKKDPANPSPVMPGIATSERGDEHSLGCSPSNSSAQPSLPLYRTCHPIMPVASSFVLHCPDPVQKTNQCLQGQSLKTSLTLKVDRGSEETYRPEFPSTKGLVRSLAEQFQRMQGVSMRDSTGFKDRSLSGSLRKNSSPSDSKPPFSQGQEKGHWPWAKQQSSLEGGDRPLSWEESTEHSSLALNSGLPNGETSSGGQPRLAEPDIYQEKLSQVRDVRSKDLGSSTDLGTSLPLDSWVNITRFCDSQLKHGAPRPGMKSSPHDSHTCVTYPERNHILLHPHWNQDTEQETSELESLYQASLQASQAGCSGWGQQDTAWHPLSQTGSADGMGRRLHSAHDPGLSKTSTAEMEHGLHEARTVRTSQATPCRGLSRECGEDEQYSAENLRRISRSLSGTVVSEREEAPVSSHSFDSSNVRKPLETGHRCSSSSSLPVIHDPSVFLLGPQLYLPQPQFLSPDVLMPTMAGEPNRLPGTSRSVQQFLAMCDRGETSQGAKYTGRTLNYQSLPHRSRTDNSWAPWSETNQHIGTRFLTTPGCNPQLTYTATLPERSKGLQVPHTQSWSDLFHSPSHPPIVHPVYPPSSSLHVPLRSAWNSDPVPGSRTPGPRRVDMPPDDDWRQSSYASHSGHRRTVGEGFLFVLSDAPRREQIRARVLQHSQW
How it was run: as §1

[7] = target: USP7 (UniProt Q93009)
How it was run: as §1

[8] = target: T5, USP8 (UniProt P40818)
T5 sequence (whole entry): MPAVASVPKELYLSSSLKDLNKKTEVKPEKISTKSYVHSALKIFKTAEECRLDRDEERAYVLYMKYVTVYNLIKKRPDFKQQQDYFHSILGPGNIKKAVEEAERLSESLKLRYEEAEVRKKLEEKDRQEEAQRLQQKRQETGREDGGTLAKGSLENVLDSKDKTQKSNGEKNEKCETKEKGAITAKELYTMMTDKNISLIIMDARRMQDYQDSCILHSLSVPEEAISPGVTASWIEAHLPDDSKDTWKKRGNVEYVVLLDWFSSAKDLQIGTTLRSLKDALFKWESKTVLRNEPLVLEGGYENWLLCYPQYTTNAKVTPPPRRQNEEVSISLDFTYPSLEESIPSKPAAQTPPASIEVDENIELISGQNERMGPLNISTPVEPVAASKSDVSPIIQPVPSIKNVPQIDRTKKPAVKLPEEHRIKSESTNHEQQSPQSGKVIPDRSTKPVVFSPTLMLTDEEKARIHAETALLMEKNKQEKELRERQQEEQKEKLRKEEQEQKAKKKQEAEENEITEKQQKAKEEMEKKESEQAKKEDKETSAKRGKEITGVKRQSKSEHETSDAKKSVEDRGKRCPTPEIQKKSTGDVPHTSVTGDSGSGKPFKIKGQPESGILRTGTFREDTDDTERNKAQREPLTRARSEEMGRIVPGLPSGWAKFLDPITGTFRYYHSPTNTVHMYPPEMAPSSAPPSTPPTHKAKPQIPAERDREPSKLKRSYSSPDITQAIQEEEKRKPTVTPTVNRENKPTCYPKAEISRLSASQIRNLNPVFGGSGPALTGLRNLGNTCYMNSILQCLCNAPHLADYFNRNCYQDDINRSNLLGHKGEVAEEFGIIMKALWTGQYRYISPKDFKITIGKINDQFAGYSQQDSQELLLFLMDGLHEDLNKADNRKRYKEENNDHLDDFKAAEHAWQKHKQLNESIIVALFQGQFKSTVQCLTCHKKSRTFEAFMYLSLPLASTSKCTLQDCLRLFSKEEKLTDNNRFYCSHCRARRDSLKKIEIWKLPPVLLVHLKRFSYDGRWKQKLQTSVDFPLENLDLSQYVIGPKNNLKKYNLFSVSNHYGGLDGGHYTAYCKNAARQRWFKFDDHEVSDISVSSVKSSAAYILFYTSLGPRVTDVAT
How it was run: as §1

[9] = target: USP9X (UniProt Q93008)
Sequence of USP9X (Q93008 whole entry): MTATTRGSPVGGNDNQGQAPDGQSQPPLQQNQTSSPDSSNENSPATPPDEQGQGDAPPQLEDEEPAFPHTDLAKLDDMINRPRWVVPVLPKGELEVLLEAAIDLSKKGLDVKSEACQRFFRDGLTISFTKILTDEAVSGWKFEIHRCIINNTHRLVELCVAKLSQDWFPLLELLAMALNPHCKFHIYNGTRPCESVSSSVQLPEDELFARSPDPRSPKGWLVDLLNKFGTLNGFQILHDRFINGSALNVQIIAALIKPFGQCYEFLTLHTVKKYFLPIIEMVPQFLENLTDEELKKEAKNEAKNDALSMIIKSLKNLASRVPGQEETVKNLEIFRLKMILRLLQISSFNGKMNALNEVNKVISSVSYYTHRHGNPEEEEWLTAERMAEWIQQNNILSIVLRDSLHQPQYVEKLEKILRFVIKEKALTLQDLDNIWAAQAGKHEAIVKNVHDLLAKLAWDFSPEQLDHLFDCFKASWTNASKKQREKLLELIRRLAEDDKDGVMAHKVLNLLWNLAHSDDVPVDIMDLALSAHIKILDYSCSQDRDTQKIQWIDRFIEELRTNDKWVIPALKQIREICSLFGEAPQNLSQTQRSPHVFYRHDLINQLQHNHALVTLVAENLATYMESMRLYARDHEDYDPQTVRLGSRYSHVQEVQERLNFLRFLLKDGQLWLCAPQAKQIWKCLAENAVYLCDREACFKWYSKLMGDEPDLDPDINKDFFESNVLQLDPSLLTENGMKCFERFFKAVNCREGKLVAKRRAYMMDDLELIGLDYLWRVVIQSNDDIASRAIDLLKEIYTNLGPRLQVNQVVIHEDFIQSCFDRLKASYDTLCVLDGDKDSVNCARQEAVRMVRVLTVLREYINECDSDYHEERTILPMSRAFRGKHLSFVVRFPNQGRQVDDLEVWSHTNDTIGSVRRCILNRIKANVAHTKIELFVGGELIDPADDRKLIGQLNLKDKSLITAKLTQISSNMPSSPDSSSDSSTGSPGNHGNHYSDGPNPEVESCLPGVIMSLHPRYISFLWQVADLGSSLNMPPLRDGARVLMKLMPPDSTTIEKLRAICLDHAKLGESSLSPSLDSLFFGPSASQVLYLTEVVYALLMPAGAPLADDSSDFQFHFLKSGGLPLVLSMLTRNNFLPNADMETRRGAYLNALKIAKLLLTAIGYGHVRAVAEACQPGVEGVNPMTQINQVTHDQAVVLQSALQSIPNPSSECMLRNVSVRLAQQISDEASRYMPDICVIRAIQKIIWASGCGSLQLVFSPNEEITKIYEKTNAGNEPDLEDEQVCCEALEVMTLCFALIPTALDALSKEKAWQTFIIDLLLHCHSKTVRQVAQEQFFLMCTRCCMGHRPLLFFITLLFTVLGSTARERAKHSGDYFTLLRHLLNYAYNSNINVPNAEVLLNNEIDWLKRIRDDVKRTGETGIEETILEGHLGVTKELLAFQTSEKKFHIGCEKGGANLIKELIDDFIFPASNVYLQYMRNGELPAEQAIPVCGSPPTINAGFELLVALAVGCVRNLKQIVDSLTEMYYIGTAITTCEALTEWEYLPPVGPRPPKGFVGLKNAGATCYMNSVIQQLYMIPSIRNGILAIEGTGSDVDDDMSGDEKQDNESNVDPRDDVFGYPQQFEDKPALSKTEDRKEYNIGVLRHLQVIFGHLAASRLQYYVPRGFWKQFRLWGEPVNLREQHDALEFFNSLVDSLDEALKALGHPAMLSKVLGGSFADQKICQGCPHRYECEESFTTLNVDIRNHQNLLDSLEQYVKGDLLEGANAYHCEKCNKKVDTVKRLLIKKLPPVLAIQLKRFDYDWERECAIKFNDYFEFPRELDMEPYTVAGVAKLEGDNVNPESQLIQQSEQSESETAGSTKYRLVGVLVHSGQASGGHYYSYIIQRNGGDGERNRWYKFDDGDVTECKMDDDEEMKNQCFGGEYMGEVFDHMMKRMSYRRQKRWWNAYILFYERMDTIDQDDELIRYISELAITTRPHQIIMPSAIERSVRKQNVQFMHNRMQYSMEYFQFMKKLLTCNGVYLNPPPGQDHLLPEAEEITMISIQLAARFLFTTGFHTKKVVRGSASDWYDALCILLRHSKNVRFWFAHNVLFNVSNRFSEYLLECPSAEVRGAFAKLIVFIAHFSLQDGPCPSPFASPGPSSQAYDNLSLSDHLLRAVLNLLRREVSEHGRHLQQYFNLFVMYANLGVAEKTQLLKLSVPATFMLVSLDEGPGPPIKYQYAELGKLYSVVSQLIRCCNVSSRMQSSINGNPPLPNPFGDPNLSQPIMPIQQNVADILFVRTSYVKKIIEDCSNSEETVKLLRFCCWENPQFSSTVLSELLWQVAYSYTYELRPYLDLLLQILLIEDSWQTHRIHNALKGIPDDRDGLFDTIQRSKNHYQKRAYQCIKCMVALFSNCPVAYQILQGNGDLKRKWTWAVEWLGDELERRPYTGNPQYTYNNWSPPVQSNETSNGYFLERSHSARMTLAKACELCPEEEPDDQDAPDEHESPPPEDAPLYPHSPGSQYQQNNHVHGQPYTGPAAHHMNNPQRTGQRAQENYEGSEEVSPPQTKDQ
How it was run: as §1

[10] = target: UniProt O00487
Sequence of UniProt O00487 (O00487 whole entry): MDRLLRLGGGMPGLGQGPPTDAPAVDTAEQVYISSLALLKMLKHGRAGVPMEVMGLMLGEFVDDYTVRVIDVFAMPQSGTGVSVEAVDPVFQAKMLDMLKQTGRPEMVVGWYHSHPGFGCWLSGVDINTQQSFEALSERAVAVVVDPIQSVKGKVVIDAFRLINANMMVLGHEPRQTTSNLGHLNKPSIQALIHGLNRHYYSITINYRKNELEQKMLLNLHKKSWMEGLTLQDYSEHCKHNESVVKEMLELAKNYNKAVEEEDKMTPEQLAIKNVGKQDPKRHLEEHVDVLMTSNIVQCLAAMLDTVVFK
How it was run: as §1

SMILES	log2 ratio of Biotin-Ahx-Ub-VS probe labelling [1]	log2 ratio of Biotin-Ahx-Ub-VS probe labelling [2]	log2 ratio of Biotin-Ahx-Ub-VS probe labelling [3]	log2 ratio of Biotin-Ahx-Ub-VS probe labelling [4]	log2 ratio of Biotin-Ahx-Ub-VS probe labelling [5]	log2 ratio of Biotin-Ahx-Ub-VS probe labelling [6]	log2 ratio of Biotin-Ahx-Ub-VS probe labelling [7]	log2 ratio of Biotin-Ahx-Ub-VS probe labelling [8]	log2 ratio of Biotin-Ahx-Ub-VS probe labelling [9]	log2 ratio of Biotin-Ahx-Ub-VS probe labelling [10]
Cc1nc(-c2cccc(NC(=O)CCl)c2)cs1	0.339	-0.382	-0.123	-0.43	-0.284	0.0451	-0.163	-0.282	-0.362	-0.0542
O=C(CCl)Nc1cc(Cl)ccc1-n1cncn1	0.477	-0.691	-0.4	-0.638	-0.61	0.943	-1.33 (active)	-0.73	-1.04 (active)	-0.13
Cc1noc(C)c1CNC(=O)CCl	0.262	-0.347	0.0132	-0.547	-0.403	1.07	-0.406	-1.2 (active)	-0.717	-0.395
CCN1C(=O)C2CN(C(=O)CCl)CCN2C1=O (stereo not given)	0.369	-0.0317	0.124	-0.1	0.0692	-0.191	-0.307	0.0104	-0.106	0.00662
